Source: PubChem (Johns Hopkins Ion Channel Center)
KCNQ2 block: rat KCNQ2 potassium channel inhibitors, primary screen, cell-based, CHO-K1, FluxOR thallium flux, B-score | Potassium voltage-gated channel subfamily KQT member 2 (Rattus norvegicus), O88943 | B-score at 10 µM | 20 min; stronger effect = lower value | 310,000 tested, 1.1% active;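 active = fluorescence ratio B-score at most minus 3 library SDs, with starting brightness B-score within 2 library SDs, cut at about -5.5 in these data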
Target sequence (O88943 whole entry, looked up): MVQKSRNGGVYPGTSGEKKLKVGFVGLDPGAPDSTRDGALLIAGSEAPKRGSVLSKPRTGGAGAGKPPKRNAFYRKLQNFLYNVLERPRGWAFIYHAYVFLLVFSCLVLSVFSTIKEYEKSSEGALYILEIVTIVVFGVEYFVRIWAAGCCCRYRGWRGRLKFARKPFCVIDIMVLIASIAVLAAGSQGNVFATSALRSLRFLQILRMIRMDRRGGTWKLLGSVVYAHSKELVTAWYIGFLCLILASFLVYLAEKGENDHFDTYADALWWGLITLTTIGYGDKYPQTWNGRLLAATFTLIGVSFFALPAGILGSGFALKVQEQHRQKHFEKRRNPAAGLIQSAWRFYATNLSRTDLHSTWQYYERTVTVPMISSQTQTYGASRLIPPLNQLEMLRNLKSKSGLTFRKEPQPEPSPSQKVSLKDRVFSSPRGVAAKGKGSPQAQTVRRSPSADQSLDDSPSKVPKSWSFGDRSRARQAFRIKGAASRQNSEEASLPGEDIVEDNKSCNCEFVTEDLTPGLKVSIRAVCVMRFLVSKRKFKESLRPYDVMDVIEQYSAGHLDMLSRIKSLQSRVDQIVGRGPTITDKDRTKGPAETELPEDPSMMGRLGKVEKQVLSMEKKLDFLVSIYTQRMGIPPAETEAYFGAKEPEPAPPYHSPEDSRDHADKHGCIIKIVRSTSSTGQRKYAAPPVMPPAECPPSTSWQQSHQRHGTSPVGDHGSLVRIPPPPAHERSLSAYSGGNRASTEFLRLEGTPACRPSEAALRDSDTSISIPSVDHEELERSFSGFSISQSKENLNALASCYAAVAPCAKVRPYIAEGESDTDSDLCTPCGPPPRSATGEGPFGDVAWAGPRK
KCNQ2 enhance: potentiators of rat KCNQ2 potassium channel; Potassium voltage-gated channel subfamily KQT member 2 (Rattus norvegicus), O88943; CHO-K1 KCNQ2, FluxOR thallium flux fluorescence; stronger effect = higher value; B-score at 10 µM; 310,000 tested, 0.54% active;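 active = fluorescence ratio B-score at least 3 SD of library B-scores, with initial fluorescence B-score within 3 of them, cut at about 5.3 in these data; same plate scores as AID 2156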;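 note: B-score of peak minus minimum over baseline fluorescence ratio after K+ and Tl+ stimulus; positive B-score means potentiation of KCNQ2 with more thallium influx and brighter signal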
The depositor's hits bear a star; i = inactive; / = no result given. Only some compounds are listed: those with a hit (about 1.6% of all), similar ones and a draw of the others.

SMILES | KCNQ2 block | KCNQ2 enhance
CCCCn1c(=N)n(CC(=O)c2ccco2)c2ccccc21 | i | 2.2
CC12CCC(=O)N1C(C(=O)N1CCN(S(=O)(=O)c3cccc(Cl)c3)CC1)CS2 (centres undefined) | i | 1.8
CCOc1ccc(-c2nc(C#N)c(N3CCOCC3)o2)cc1 | i | 1.4
COc1ccc(OC)c(/C=N\NC(=O)c2cc3c(ccc4ccccc43)o2)c1 | i | 0.92
COc1ccc(S(=O)(=O)N2CCCC(C(=O)N3CCOCC3)C2)cc1Cl (centres undefined) | -5.6* | -5.6
CN1CCN(c2nnc(-c3ccccc3)c(-c3ccccc3)n2)CC1 | i | 1
CC[C@@H](NS(=O)(=O)c1ccc(C)cc1)C(=O)Oc1ccc2c3c(c(=O)oc2c1)CCC3 | i | 0.64
O=c1c2c(-c3cccs3)csc2ncn1/N=C/c1ccccn1 | i | /
CC(=O)C(C(C)=O)c1c(Cl)c(O)c(O)c2c(C(=O)c3ccccc3)coc12 | -7.3* | -7.3
C/C(Cn1nnc2ccccc21)=N\NC(=O)c1cccc(Br)c1 | i | /
Cc1onc(-c2c(Cl)cccc2Cl)c1C(=O)N1CCOCC1 | i | 0.75
CC(CCc1ccccc1)NC(=O)CN1CCc2ccccc2C1 (centres undefined) | -5.8* | -5.8
C=CCn1c(=O)c(C(=O)Nc2cccnc2)c(O)c2ccccc21 | i | /
O=C(c1ccc2c(c1)OCO2)N(Cc1ccco1)C1(C(=O)NC2CCCCC2)CCCCC1 | -7.3* | -7.3
CCOCCCNC(=O)c1cc2c(-c3ccc(Cl)cc3)nn(C)c2s1 | i | 0.84
C/C(=N\NC(=O)C1CC1)c1ccc(N2CCOCC2)cc1 | i | 0.08
CCOc1ccccc1NC(=O)C(OC(=O)c1cc(C)oc1C)c1ccccc1 (centres undefined) | -5.8* | -5.8
O=C(Nc1ccccc1C(=O)N1CCCCC1)c1ccccc1C(F)(F)F | i | /
CC(C)OCCCn1c(-c2ccc(Br)cc2)c[nH]c1=S | i | /
CCc1cc2c(=O)[nH]c(N3CCCC3)nc2s1 | i | /
Cc1cc(C(=O)CSc2nc3ccc(Cl)cc3[nH]2)c(C)n1C | -6.3* | -6.3
CCn1c(-c2cc(-c3ccccc3OC)nc3ccccc23)n[nH]c1=S | -7.2* | -7.2
Cc1oc(-c2ccccc2F)nc1CN1CCC(C(=O)NC2CCCc3ccccc32)CC1 (centres undefined) | -7.3* | -7.3
O=c1c2ccccc2nc(SCc2cc([N+](=O)[O-])cc3c2OCOC3)n1-c1ccccc1 | -6.1* | -6.1
CCn1ccnc1CN(C)Cc1cn(-c2ccc(C)cc2)nc1-c1ccc(F)cc1 | i | /
SMILES | KCNQ2 block | KCNQ2 enhance
COc1ccccc1N1CCN(C(=O)CCc2nnc3ccc(N4CCC(C)CC4)nn23)CC1 | i | 0.2
CCC(C)(C)NC(=O)CSc1nc(Cc2ccccc2)nc2ccccc12 | -6.3* | -6.3
O=C(CNC(=O)c1ccc(Cl)cc1)NC(CO)c1ccccc1 (centres undefined) | i | /
Cc1cc(NC(=O)CS(=O)(=O)c2cn(Cc3cccc(F)c3)c3ccccc23)no1 | -5.7* | -5.7
COc1cccc(N(C(=O)CNC(=O)c2ccco2)C(C(=O)NC2CCCC2)c2cccnc2)c1 (centres undefined) | i | /
COCCN(CCOC)C(=O)c1ccc(SCc2ccc(C)cc2)c([N+](=O)[O-])c1 | i | /
COC(=O)c1c(NC(=O)c2ccccc2N(C)S(=O)(=O)c2ccccc2)sc2c1CCCC2 | i | /
O=[N+]([O-])c1cc(Br)c(Nc2ccccc2)c([N+](=O)[O-])c1 | i | /
CC1=NN(C(=O)c2c(Br)c(C)nn2C)C(O)(C(F)(F)F)C1 (centres undefined) | i | 11*
CC(C)CN(C(=O)COc1ccc(C(C)(C)C)cc1)C1CCS(=O)(=O)C1 (centres undefined) | i | 0.9
COc1ccccc1CNC(=O)[C@H](C)NC(=O)C1CCN(C(=O)[C@@H](N)C(C)C)CC1 | i | /
CC(C)c1ccc(NC(=O)c2ccc(NS(C)(=O)=O)cc2)cc1 | i | /
CN(C1=C(NC(=O)c2ccc(Cl)cc2)C(=O)c2ccccc2C1=O)c1ccccc1 | -6.3* | -6.3
CCOc1ccc(NC(=O)CN(c2ccc(OC)c(OC)c2)S(=O)(=O)c2ccc(C)cc2)cc1 | i | 0.15
CCC/C(O)=C1\C(=O)CC(C)(C)CC1=Nc1cccc([N+](=O)[O-])c1 | i | /
COc1ccccc1CCNC(=O)c1ccc(Br)s1 | -6.3* | -6.3
CCOC(=O)c1c(-c2ccccc2)csc1NC(=O)CCN1C(=O)c2ccccc2C1=O | i | /
S=C(NCc1ccc(Cl)cc1)NCc1ccccn1 | i | /
CCOc1cc(CNc2ccc(O)cc2)cc(Br)c1OCc1ccccc1F | i | /
CCOC(=O)c1c(CSc2ccccc2)oc2cc(Br)c(O)c(CN(C)C)c12 | i | 0.71
C/C=C/c1ccc(OCCN2CCc3ccccc3C2)c(OC)c1 | i | /
NS(=O)(=O)c1ccc(CNC(=O)NC23CC4CC(CC(C4)C2)C3)cc1 | i | 0.67
Cc1nc(N)sc1-c1csc(Nc2ccc(Cl)cn2)n1 | i | 0.76
COc1cc(C2Sc3ccccc3NC3=C2C(=O)OC3)cc(OC)c1OC (centres undefined) | i | /
O[C@@H](c1cc(C(F)(F)F)nc2c(C(F)(F)F)cccc12)[C@H]1CCCCN1 | i | 0.92
SMILES | KCNQ2 block | KCNQ2 enhance
CSCCC(NS(=O)(=O)c1ccccc1F)C(=O)OCc1ccccc1Cl (centres undefined) | -6.2* | -6.2
COc1ccc(C(C)=O)cc1CSc1nc2ccccc2c(=O)n1-c1cccc(C)c1 | -6.7* | -6.7
CCOC(=O)c1c(-c2ccc(C)o2)csc1NC(=O)COC(=O)c1cccs1 | -6* | -6
O=C(Cc1ccccc1)Nn1c(-c2ccccc2)nc2ccccc2c1=O | i | 8.4*
CC(C)OC(=O)CSc1nc2c(c(C3CC=CCC3)c1C#N)CCC2 (centres undefined) | -6* | -6
Cc1ccc(OCC(=O)N2CCc3ccccc3C2)c(Br)c1 | i | /
CCCCn1cnc2sc(-c3ccccc3)cc2c1=O | i | 0.71
COc1ccc(N=C2O/C(=C/c3sc(=S)n(CC4CCCO4)c3O)N=C2C#N)cc1 (centres undefined) | i | /
O=C1c2cccc3cccc(c23)C(=O)N1CCN1CCN(CC(O)COCc2ccc(Cl)cc2)CC1 (centres undefined) | -5.7* | -5.7
N=c1c2c(-c3ccccc3)c(-c3ccccc3)n(Cc3ccco3)c2ncn1CCCN1CCOCC1 | i | /
O=C(NCC(c1ccc(F)cc1)N1CCOCC1)c1ccc(C(=O)c2ccccc2)cc1 (centres undefined) | i | 2.2
COc1ccccc1OCC(=O)NCCSCc1ccccc1Cl | -6.2* | -6.2
CCCn1c(NCc2cccc(OC)c2OC)nc2ccccc21 | -5.9* | -5.9
Cc1ccc(-n2nc3c(c2NC(=O)c2c(-c4ccccc4Cl)noc2C)CSC3)cc1 | -7.4* | -7.4
O=C(CNC(=O)c1ccc(Br)o1)NCc1ccc(F)cc1 | i | 0.04
CC(NC(=O)CCCCCCN1C(=O)c2ccccc2C1=O)c1ccc2c(c1)CCCC2 (centres undefined) | i | 5.3*
COc1ccc(CC(=O)Nc2ccccc2N2CCOCC2)cc1OC | i | 0.11
